Laboratory results: ChEMBL document CHEMBL3433997, “St. Jude Leishmania screening dataset” (2016)

The compounds below were run against Solute carrier family 2, facilitated glucose transporter member 1 (Homo sapiens) (UniProt P11166) (assay: ST_JUDE_LEISH: Cytotoxicity at 2uM final concentration against transgenic Leishmania Mexicana promastigotes LmGLUT1 that are glucose transport deficient and complemented with the human glucose transporter GLUT1. Activity is measured by DNA content using SYBR green in vitro).
Chain of Solute carrier family 2, facilitated glucose transporter member 1 (Homo sapiens) (P11166 whole entry): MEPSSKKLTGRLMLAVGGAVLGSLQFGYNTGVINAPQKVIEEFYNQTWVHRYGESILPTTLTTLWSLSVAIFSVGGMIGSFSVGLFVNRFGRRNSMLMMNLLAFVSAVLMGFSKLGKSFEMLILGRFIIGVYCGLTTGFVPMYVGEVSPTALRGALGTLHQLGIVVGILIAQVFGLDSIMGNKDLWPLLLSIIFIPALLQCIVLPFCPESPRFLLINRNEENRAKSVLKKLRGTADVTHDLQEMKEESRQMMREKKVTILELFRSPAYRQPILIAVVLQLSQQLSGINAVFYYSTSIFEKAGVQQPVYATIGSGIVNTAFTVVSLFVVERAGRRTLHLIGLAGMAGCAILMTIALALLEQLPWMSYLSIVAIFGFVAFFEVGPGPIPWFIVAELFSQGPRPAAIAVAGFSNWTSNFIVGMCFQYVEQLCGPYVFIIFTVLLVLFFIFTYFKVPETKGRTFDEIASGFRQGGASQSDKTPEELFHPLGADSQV
Format: functional
For `CCn1c(-c2nonc2N)nc2cnc(Oc3cccc(NC(=O)c4ccc(OCCCN5CCCCC5)cc4)c3)cc21`, the inhibition was 16.4%. `CCc1cn2c3c(cc(C(=O)N[C@@H](Cc4ccccc4)[C@H](O)CNC(C)C)cc13)N(C)S(=O)(=O)C2` gave an inhibition of -2.02%. For `COc1cccc2c(N/N=C/c3cccc([N+](=O)[O-])c3)ccnc12`, the inhibition was 13.4%. Compound `COc1cc(NC(=O)c2ccc3oc4ccccc4c3c2)ccc1OCCN1CCCCC1` has an inhibition of -0.45%. `CC(Nc1ccc2c(c1)OCCO2)C(=O)Nc1cc(C(F)(F)F)ccc1N1CCOCC1` (stereo not drawn) was tested, and the inhibition was 7.38%. In the case of `Cc1ccc(NC(=O)Nc2ccc(Cn3ncc(N4CCCNCC4)c(Cl)c3=O)cc2)cc1`, the inhibition is reported as 2.01%. `O=C(Nc1ccccc1)Nc1cccc(-c2nn3c(OCC4CCCCN4)cccc3c2-c2ccncc2)c1` (stereo not drawn) gave an inhibition of 5.24%. For `COc1ccc(-c2ccc(NC(=O)c3cccc(F)c3)cc2)cc1CNC(C)C`, the inhibition was 0.72%. `Cc1cc(N(C)C)nc(Nc2ccc(NC(=O)COc3ccccc3)cc2)n1` gave an inhibition of 2.72%. In the case of `Cc1ccn2cc(-c3ccc(NC(=O)c4ccc(Br)o4)cc3)nc2c1`, the inhibition is reported as 1.17%. With `Cc1ncccc1C(=O)Nc1cccc(-c2cccc(-c3nc4cc(C(F)(F)F)ccc4[nH]3)c2)c1` the inhibition was 0.73%. Compound `O=C(NCCCCN1CCC(c2ccc3c(c2OCCCO)CCCC3)CC1)c1ccc(-c2ccc(C(F)(F)F)cc2)c(CO)c1` has an inhibition of -0.96%. `CN1CCN(Cc2ccc(-c3cc4nccc(Nc5ccc(Oc6ccccc6)cc5)c4cc3Cl)o2)CC1` was tested, and the inhibition was 1.96%. Work on `COc1ccc(CNc2nc(NCCc3ccccc3)c3cc(OC)c(OC)cc3n2)cc1OC` yielded an inhibition of 3.4%. Compound `CC(C)N(CCOc1ccc2c(c1)N(C(=O)Nc1cc(Br)cc(C(F)(F)F)c1)CC2)C(C)C` has an inhibition of 3.92%. `COc1cccc(-c2csc(C(=O)NC3CCCCN(Cc4ccc(C(C)(C)C)cc4)C3)c2)c1` (stereo not drawn) gave an inhibition of 4.84%. For `CC(C)Sc1nc2c(c(=O)n1CCc1ccccc1)C1(CCCC1)Cc1ccccc1-2`, the inhibition was 1.78%. `O=C(/C=C/c1ccc(Cl)c(Cl)c1)NCCCCCN1CCC(NC(=O)Nc2ccc(F)cc2F)CC1` showed an inhibition of 1.35%. `COc1ccccc1N1CCN(CCCCNC(=O)c2ccc(NC(=O)c3cc(Cl)cc(Cl)c3)cc2)CC1` gave an inhibition of 2.07%. `CC1CC(C)CN(CCCNc2ccc(C(=O)Nc3ccc(C(F)(F)F)cc3)cc2[N+](=O)[O-])C1` (stereo not drawn) showed an inhibition of 3.92%. Compound `COc1ccc(CCNCCCCCNCCCc2ccc(Cl)cc2)cc1OC` has an inhibition of -1.33%. With `CCn1c(SCc2ccc(F)cc2)nc2sc3c(c2c1=O)CCN(C)C3` the inhibition was -1.93%. Work on `CC(C)(CNC(=O)[C@@H]1CCCN(Cc2ccc(Cl)cc2)C1)c1nc(-c2ccc(Cl)c(O)c2)c(-c2ccncc2)[nH]1` yielded an inhibition of -1.45%.

These compounds were tested against Hexose transporter 1 (Plasmodium falciparum) (UniProt O97467) (assay: ST_JUDE_LEISH: Cytotoxicity at 2uM final concentration against transgenic Leishmania Mexicana promastigotes LmPfHT that are glucose transport deficient and complemented with the Plasmodium falciparum hexose transporter. Activity is measured by DNA content using SYBR green in vitro).
Format: functional
`O=C(Nc1ccc(C(F)(F)F)cc1)c1cccc(S(=O)(=O)NC2CCN(Cc3ccccc3)C2)c1` (stereo not drawn) was tested, and the inhibition was 3.64%. `Cc1cc(Br)c(OCCCON2C(=N)N=C(N)NC2(C)C)c(Br)c1` showed an inhibition of 4.88%. Compound `O=C(Nc1cccc(-c2ccc(-c3nc4ccccc4[nH]3)s2)c1)c1ccncc1` has an inhibition of 9.91%. Compound `CC(=NNC(S)=Nc1ccccc1Cl)c1ccccn1` has an inhibition of 19.6%. `CC(=O)Nc1ccc(C(=O)Nc2ccc(-c3cccc(-c4nc5ccccc5[nH]4)c3)cc2)cn1` showed an inhibition of 0.79%. `Cc1cc(CNCCCCCNCc2cccc([N+](=O)[O-])c2)ccc1O` gave an inhibition of 1.39%. Compound `Cc1cc(C)c2c(c1)C(=NO)CCN2` has an inhibition of 1.76%. `O=C(N[C@@H](Cc1ccccc1)C(=O)NC1CCCCC1)c1ccc(O)c(-c2ccc(Cl)c(Cl)c2)c1` gave an inhibition of 0.22%. `OCC(CO)(CO)NCc1ccc2c3c(cccc13)-c1ccccc1-2` was tested, and the inhibition was 14.8%. `CCCCCCCCCCNCC(O)c1ccc(O)c(C(=O)OC)c1` (stereo not drawn) showed an inhibition of 1.42%. Compound `COc1ccc2c(c1)OC(C)(C)CC2=NOS(=O)(=O)c1ccc(C)cc1` has an inhibition of 0.98%. With `Cc1cc(C)c(C(=O)Nc2ccc3nc(C)cc(N)c3c2)c(C)c1` the inhibition was 1.52%. `CCOC(=O)NC1=NC(C)(C)N(OCc2ccc(Cl)c(Cl)c2)C(NC(=O)OCC)=N1` showed an inhibition of 2.08%. `O=C(N[C@H]1CCN(Cc2ccc(OC3CCN(Cc4ccccc4)CC3)c(Cl)c2)C1)c1ccc(Cl)c(Cl)c1` gave an inhibition of 2.06%. `Cc1[nH]c(C)c(-c2ccc(-c3ccc(F)cc3)nc2)c(=O)c1Br` was tested, and the inhibition was 1.82%. `Cc1ccc(Cc2c[nH]c(NCCSCc3ccc(CN(C)C)s3)nc2=O)cn1` was tested, and the inhibition was 1.14%. Work on `O=C(NCCN1CCCC1)c1ccc(-c2cccc(-c3nc4cc(F)ccc4[nH]3)c2)cc1` yielded an inhibition of 0%. Compound `CCn1c(-c2nonc2N)nc2cnc(Oc3cccc(NC(=O)c4ccc(OCCCN5CCCCC5)cc4)c3)cc21` has an inhibition of 25.8%. `CCc1cn2c3c(cc(C(=O)N[C@@H](Cc4ccccc4)[C@H](O)CNC(C)C)cc13)N(C)S(=O)(=O)C2` gave an inhibition of -1.87%. `COc1cccc2c(N/N=C/c3cccc([N+](=O)[O-])c3)ccnc12` was tested, and the inhibition was 10.8%. `COc1cc(NC(=O)c2ccc3oc4ccccc4c3c2)ccc1OCCN1CCCCC1` showed an inhibition of 1.28%. Work on `CC(Nc1ccc2c(c1)OCCO2)C(=O)Nc1cc(C(F)(F)F)ccc1N1CCOCC1` (stereo not drawn) yielded an inhibition of 8.1%. For `Cc1ccc(NC(=O)Nc2ccc(Cn3ncc(N4CCCNCC4)c(Cl)c3=O)cc2)cc1`, the inhibition was 4.54%. Compound `O=C(Nc1ccccc1)Nc1cccc(-c2nn3c(OCC4CCCCN4)cccc3c2-c2ccncc2)c1` (stereo not drawn) has an inhibition of 1.67%. In the case of `COc1ccc(-c2ccc(NC(=O)c3cccc(F)c3)cc2)cc1CNC(C)C`, the inhibition is reported as -0.6%. Work on `Cc1cc(N(C)C)nc(Nc2ccc(NC(=O)COc3ccccc3)cc2)n1` yielded an inhibition of 7.92%. `Cc1ccn2cc(-c3ccc(NC(=O)c4ccc(Br)o4)cc3)nc2c1` showed an inhibition of 2.74%. `Cc1ncccc1C(=O)Nc1cccc(-c2cccc(-c3nc4cc(C(F)(F)F)ccc4[nH]3)c2)c1` gave an inhibition of 1.25%. Work on `O=C(NCCCCN1CCC(c2ccc3c(c2OCCCO)CCCC3)CC1)c1ccc(-c2ccc(C(F)(F)F)cc2)c(CO)c1` yielded an inhibition of -0.59%. For `CN1CCN(Cc2ccc(-c3cc4nccc(Nc5ccc(Oc6ccccc6)cc5)c4cc3Cl)o2)CC1`, the inhibition was 2.5%. For `COc1ccc(CNc2nc(NCCc3ccccc3)c3cc(OC)c(OC)cc3n2)cc1OC`, the inhibition was 3.46%. `CC(C)N(CCOc1ccc2c(c1)N(C(=O)Nc1cc(Br)cc(C(F)(F)F)c1)CC2)C(C)C` showed an inhibition of 2.23%. For `COc1cccc(-c2csc(C(=O)NC3CCCCN(Cc4ccc(C(C)(C)C)cc4)C3)c2)c1` (stereo not drawn), the inhibition was 7.61%. Work on `CC(C)Sc1nc2c(c(=O)n1CCc1ccccc1)C1(CCCC1)Cc1ccccc1-2` yielded an inhibition of 2.51%. For `O=C(/C=C/c1ccc(Cl)c(Cl)c1)NCCCCCN1CCC(NC(=O)Nc2ccc(F)cc2F)CC1`, the inhibition was 2.88%. In the case of `COc1ccccc1N1CCN(CCCCNC(=O)c2ccc(NC(=O)c3cc(Cl)cc(Cl)c3)cc2)CC1`, the inhibition is reported as 3.24%. Compound `CC1CC(C)CN(CCCNc2ccc(C(=O)Nc3ccc(C(F)(F)F)cc3)cc2[N+](=O)[O-])C1` (stereo not drawn) has an inhibition of 0.64%. Work on `COc1ccc(CCNCCCCCNCCCc2ccc(Cl)cc2)cc1OC` yielded an inhibition of -1.18%. `CCn1c(SCc2ccc(F)cc2)nc2sc3c(c2c1=O)CCN(C)C3` was tested, and the inhibition was 1.32%. Work on `CC(C)(CNC(=O)[C@@H]1CCCN(Cc2ccc(Cl)cc2)C1)c1nc(-c2ccc(Cl)c(O)c2)c(-c2ccncc2)[nH]1` yielded an inhibition of 0.41%.
